{
  "source": "PubChem BioAssay AID1839",
  "about": "(Johns Hopkins Ion Channel Center, 2009)",
  "note": "Out of some 2,400 compounds screened, about 220 (9.2%) were called active.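 How the source made its calls: active means signal change above the mean of dofetilide-free buffer controls plus 3 SD, so a positive margin; inactive means the rest.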 Shown is part of a subset that was picked to be rich in actives.",
  "data": [
    {"experiment": "thallium signal changes without hERG – cell-based, CHO-K1 parental line, FluxOR thallium flux, counter-screen for hERG block protection project, confirmation (AID 1839);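 further: compounds applied alone with no dofetilide to cells lacking hERG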", "details": "CHO-K1 parental cells, FluxOR thallium flux fluorescence; at 10 µM", "values": [
      {"smiles": "O=C(NC(=S)Nc1ccccc1N1CCCC1)c1ccco1", "signal change vs control minus 3*SD hit threshold (margin above threshold, higher = more increase)": "-20.8% (inactive)"},
      {"smiles": "Cc1ccc(N2CCN(C(=O)N3CCCC3)CC2)cc1C", "signal change vs control minus 3*SD hit threshold (margin above threshold, higher = more increase)": "-15.1% (inactive)"},
      {"smiles": "O=c1c2ccccc2nc(-c2cccc(Cl)c2)n1O", "signal change vs control minus 3*SD hit threshold (margin above threshold, higher = more increase)": "0.8% (active)"},
      {"smiles": "COc1cc(/C=N/n2cnc3scc(-c4cccs4)c3c2=O)cc(OC)c1OC", "signal change vs control minus 3*SD hit threshold (margin above threshold, higher = more increase)": "-32% (inactive)"},
      {"smiles": "CC(C)c1nc2sc3c(=S)nc[nH]c3c2c2c1CCC2", "signal change vs control minus 3*SD hit threshold (margin above threshold, higher = more increase)": "-10.6% (inactive)"},
      {"smiles": "Cc1nn(CCC(=O)NNC(=S)Nc2ccc(F)cc2)c(C)c1[N+](=O)[O-]", "signal change vs control minus 3*SD hit threshold (margin above threshold, higher = more increase)": "-35.8% (inactive)"},
      {"smiles": "Cc1ccc(C(=O)N/N=C(/CC(=O)c2cccs2)C(F)(F)F)cc1", "signal change vs control minus 3*SD hit threshold (margin above threshold, higher = more increase)": "-22.1% (inactive)"},
      {"smiles": "CCNC(=S)Nc1nc2c(cc1C(=O)OCC)CCCC2", "signal change vs control minus 3*SD hit threshold (margin above threshold, higher = more increase)": "-12.5% (inactive)"},
      {"smiles": "COc1ccc(OC)c(NC(=O)C(=S)NC2CCCCC2)c1", "signal change vs control minus 3*SD hit threshold (margin above threshold, higher = more increase)": "-22.8% (inactive)"},
      {"smiles": "COc1ccccc1C(=O)NNC(=O)C(=O)Nc1ccc(C)cc1", "signal change vs control minus 3*SD hit threshold (margin above threshold, higher = more increase)": "59.6% (active)"},
      {"smiles": "CC(C)Oc1cc(S(=O)(=O)N2CCCCC2)ccc1N", "signal change vs control minus 3*SD hit threshold (margin above threshold, higher = more increase)": "-27.8% (inactive)"},
      {"smiles": "CCCOc1ccc(CN(CCC#N)C(=S)NC(=O)c2ccccc2)cc1", "signal change vs control minus 3*SD hit threshold (margin above threshold, higher = more increase)": "-20.4% (inactive)"},
      {"smiles": "Cc1ccc(-c2nc(N)s[n+]2-c2ccccc2)cc1", "signal change vs control minus 3*SD hit threshold (margin above threshold, higher = more increase)": "-7.8% (inactive)"},
      {"smiles": "Cc1cccc(NC(=O)C(=O)NNC(=O)c2ccc(C(C)(C)C)cc2)c1", "signal change vs control minus 3*SD hit threshold (margin above threshold, higher = more increase)": "44.5% (active)"},
      {"smiles": "O=C1c2cccc3cccc(c23)C(=O)C1(O)O", "signal change vs control minus 3*SD hit threshold (margin above threshold, higher = more increase)": "-20.6% (inactive)"},
      {"smiles": "CC(C)OC(=O)c1c2nc3ccccc3nc2n2c1[nH]c(=O)c1ccccc12", "signal change vs control minus 3*SD hit threshold (margin above threshold, higher = more increase)": "29.4% (active)"},
      {"smiles": "CC(=O)Nc1ccc(S(=O)(=O)NC2(C(F)(F)F)C(=O)Nc3c2c(=O)[nH]c(=O)n3C)cc1", "note": "(stereo unspecified)", "signal change vs control minus 3*SD hit threshold (margin above threshold, higher = more increase)": "-24.3% (inactive)"},
      {"smiles": "C=C(C)CNC(=S)NN=C1c2ccccc2-c2ccccc21", "signal change vs control minus 3*SD hit threshold (margin above threshold, higher = more increase)": "-25% (inactive)"},
      {"smiles": "CC1=C(C#N)C(Nc2cc(C)ccn2)(C(F)(F)F)C(=O)N1", "note": "(stereo unspecified)", "signal change vs control minus 3*SD hit threshold (margin above threshold, higher = more increase)": "-31.1% (inactive)"},
      {"smiles": "O=C(O)/C=C/C(=O)Nc1ccc(OC(F)(F)F)cc1", "signal change vs control minus 3*SD hit threshold (margin above threshold, higher = more increase)": "-22.2% (inactive)"},
      {"smiles": "Cc1ccccc1C(=O)NNC(=O)C(=O)Nc1cccc(Cl)c1C", "signal change vs control minus 3*SD hit threshold (margin above threshold, higher = more increase)": "-1.4% (inactive)"},
      {"smiles": "CCOC(=O)c1c(NC(=S)NC)sc2c1CC(C)(C)SC2", "signal change vs control minus 3*SD hit threshold (margin above threshold, higher = more increase)": "22.5% (active)"},
      {"smiles": "CC(NC(=O)C1CCN(S(=O)(=O)c2cccc3cccnc23)CC1)c1ccccc1", "note": "(stereo unspecified)", "signal change vs control minus 3*SD hit threshold (margin above threshold, higher = more increase)": "-31.3% (inactive)"},
      {"smiles": "CCOc1ccc(-c2c(=O)n(O)c3ccccc3[n+]2[O-])cc1", "signal change vs control minus 3*SD hit threshold (margin above threshold, higher = more increase)": "19.7% (active)"},
      {"smiles": "CC(C)(C)NC(=O)CN(C(=O)CS(=O)CC(=O)Nc1ccc(F)cc1)c1cccc(F)c1", "note": "(stereo unspecified)", "signal change vs control minus 3*SD hit threshold (margin above threshold, higher = more increase)": "-27.9% (inactive)"},
      {"smiles": "O=C(O)Cc1cc(I)c(Oc2ccc(O)c(I)c2)c(I)c1", "signal change vs control minus 3*SD hit threshold (margin above threshold, higher = more increase)": "7.3% (active)"},
      {"smiles": "O=C(NC(=S)N1CCN(c2ccc(Cl)cc2[N+](=O)[O-])CC1)c1cccs1", "signal change vs control minus 3*SD hit threshold (margin above threshold, higher = more increase)": "-23.6% (inactive)"},
      {"smiles": "Cc1ccc(C(=O)NNC(=S)NC(=O)c2ccccc2)cc1", "signal change vs control minus 3*SD hit threshold (margin above threshold, higher = more increase)": "-43.2% (inactive)"},
      {"smiles": "S=c1[nH]nc(-c2ccc(Cl)cc2)n1Cc1ccccc1", "signal change vs control minus 3*SD hit threshold (margin above threshold, higher = more increase)": "-36.8% (inactive)"},
      {"smiles": "COc1ccc(-n2c(O)c(/C=C3\\C=Nc4ccccc43)c(=O)[nH]c2=O)cc1", "signal change vs control minus 3*SD hit threshold (margin above threshold, higher = more increase)": "-43% (inactive)"},
      {"smiles": "O=C(NC(=S)N1CCN(c2nc(-c3ccccc3)cs2)CC1)c1cncc(Br)c1", "signal change vs control minus 3*SD hit threshold (margin above threshold, higher = more increase)": "-12.3% (inactive)"},
      {"smiles": "CCC(=O)N1CCN(c2nc(CC)nc3sc4c(c23)CCCC4)CC1", "signal change vs control minus 3*SD hit threshold (margin above threshold, higher = more increase)": "-56% (inactive)"},
      {"smiles": "COc1ccc(-c2csc(NC(=S)NC(=O)c3cccs3)n2)cc1OC", "signal change vs control minus 3*SD hit threshold (margin above threshold, higher = more increase)": "-41.1% (inactive)"},
      {"smiles": "CCn1c(=S)[nH]c2c(c1=O)C(C)(C)Cc1ccccc1-2", "signal change vs control minus 3*SD hit threshold (margin above threshold, higher = more increase)": "-6.7% (inactive)"},
      {"smiles": "Cc1c(OC(C)C(=O)NCCN2CCOCC2)ccc2c3c(c(=O)oc12)CCC3", "note": "(stereo unspecified)", "signal change vs control minus 3*SD hit threshold (margin above threshold, higher = more increase)": "-28.3% (inactive)"},
      {"smiles": "COc1ccc(C(=O)NNC(=O)C(=O)Nc2ccc(C)c(Cl)c2)cc1", "signal change vs control minus 3*SD hit threshold (margin above threshold, higher = more increase)": "-14.1% (inactive)"},
      {"smiles": "CCOC(=O)C1C(c2ccccc2)C(C(=O)OCC)C1c1ccccc1", "note": "(stereo unspecified)", "signal change vs control minus 3*SD hit threshold (margin above threshold, higher = more increase)": "-27.3% (inactive)"},
      {"smiles": "S=C(Nc1ccc(Cl)cc1)c1nc2ccccc2s1", "signal change vs control minus 3*SD hit threshold (margin above threshold, higher = more increase)": "10.2% (active)"},
      {"smiles": "COc1ccc2nc(-n3c(O)c(C4=c5ccccc5=NC4=O)[nH]c3=S)sc2c1", "signal change vs control minus 3*SD hit threshold (margin above threshold, higher = more increase)": "-25.1% (inactive)"},
      {"smiles": "Cc1ccc(C)c2sc(NC(=O)c3nc4ccccc4s3)nc12", "signal change vs control minus 3*SD hit threshold (margin above threshold, higher = more increase)": "-20.2% (inactive)"},
      {"smiles": "COc1ccccc1NC(=O)C(=O)NNC(=O)COc1ccc2ccccc2c1", "signal change vs control minus 3*SD hit threshold (margin above threshold, higher = more increase)": "59.2% (active)"},
      {"smiles": "O=C(NC(=S)Nc1ccccc1Br)c1ccco1", "signal change vs control minus 3*SD hit threshold (margin above threshold, higher = more increase)": "-14.3% (inactive)"},
      {"smiles": "O=C(NC(=S)Nc1ccc(N2CCCCC2)cc1)c1ccco1", "signal change vs control minus 3*SD hit threshold (margin above threshold, higher = more increase)": "9.4% (active)"},
      {"smiles": "O=C(Cn1cncn1)c1ccccc1Br", "signal change vs control minus 3*SD hit threshold (margin above threshold, higher = more increase)": "-37.9% (inactive)"},
      {"smiles": "CCOC(=O)c1cccc(C(=O)Nc2nc3ccc(OC)cc3s2)n1", "signal change vs control minus 3*SD hit threshold (margin above threshold, higher = more increase)": "-31.4% (inactive)"},
      {"smiles": "CCc1nnc(NC(=O)c2c(C)nn(-c3ccccc3)c2Cl)s1", "signal change vs control minus 3*SD hit threshold (margin above threshold, higher = more increase)": "-14.1% (inactive)"},
      {"smiles": "COC(=O)c1sc(NC(=S)NC(=O)c2ccccc2C)nc1C", "signal change vs control minus 3*SD hit threshold (margin above threshold, higher = more increase)": "-2.6% (inactive)"},
      {"smiles": "CC(=O)c1c(N2CCN(Cc3ccccc3)CC2)[nH]c(-c2ccccc2)nc1=S", "signal change vs control minus 3*SD hit threshold (margin above threshold, higher = more increase)": "-16.4% (inactive)"},
      {"smiles": "CC(NC(=O)CCNC(=O)c1ccco1)c1ccc(F)cc1", "note": "(stereo unspecified)", "signal change vs control minus 3*SD hit threshold (margin above threshold, higher = more increase)": "-35.2% (inactive)"},
      {"smiles": "COc1cc(Br)cc(C=Nc2cccc(C(F)(F)F)c2)c1O", "signal change vs control minus 3*SD hit threshold (margin above threshold, higher = more increase)": "-8.3% (inactive)"},
      {"smiles": "Oc1c(N=Nc2ccccn2)ccc2ccccc12", "signal change vs control minus 3*SD hit threshold (margin above threshold, higher = more increase)": "-28.3% (inactive)"},
      {"smiles": "Cc1ccccc1NP(=O)(c1ccccc1)c1nc2ccccc2s1", "note": "(stereo unspecified)", "signal change vs control minus 3*SD hit threshold (margin above threshold, higher = more increase)": "-31.9% (inactive)"},
      {"smiles": "O=C(O)COc1ccccc1/C=C1\\SC(=S)N(NC(=O)c2ccccc2O)C1=O", "signal change vs control minus 3*SD hit threshold (margin above threshold, higher = more increase)": "-20.5% (inactive)"},
      {"smiles": "Cc1ccc(C(=O)Nc2nc3ccccc3c(=O)s2)cc1", "signal change vs control minus 3*SD hit threshold (margin above threshold, higher = more increase)": "-16.6% (inactive)"},
      {"smiles": "O=C1OC(/C=C/c2ccc(Cl)cc2Cl)=NC/1=C\\c1cccs1", "signal change vs control minus 3*SD hit threshold (margin above threshold, higher = more increase)": "-32.3% (inactive)"},
      {"smiles": "Cc1nnc(NC(=O)CN2CCN(Cc3ccc(F)cc3Cl)CC2)s1", "signal change vs control minus 3*SD hit threshold (margin above threshold, higher = more increase)": "-35.7% (inactive)"},
      {"smiles": "O=C(CSc1nc2cc(Cl)ccc2s1)c1cc2ccccc2o1", "signal change vs control minus 3*SD hit threshold (margin above threshold, higher = more increase)": "-23% (inactive)"},
      {"smiles": "CCOc1ccc(/C=C2/SC(=O)NC2=S)cc1", "signal change vs control minus 3*SD hit threshold (margin above threshold, higher = more increase)": "39% (active)"},
      {"smiles": "CC(NC(=S)NC1CCCCC1)c1ccccc1", "note": "(stereo unspecified)", "signal change vs control minus 3*SD hit threshold (margin above threshold, higher = more increase)": "-19.6% (inactive)"},
      {"smiles": "Cc1ccc2c(c1)c1nnc(SCC(=O)Nc3ccc(N(C)C)cc3)nc1n2CC(=O)O", "signal change vs control minus 3*SD hit threshold (margin above threshold, higher = more increase)": "-28.5% (inactive)"},
      {"smiles": "O=C1NCCN1Cc1ccccc1F", "signal change vs control minus 3*SD hit threshold (margin above threshold, higher = more increase)": "-30.6% (inactive)"}
    ]}
  ]
}
